# Inconclusive results are not listed. A call without a number means that no potency is given here. Calls of active or inactive are those of the source. The call rests on the fitted dose curve; in most records, active means well fitted cell-killing curve with a large enough effect; inconclusive means small, poorly fitted or top-dose-only effect, or effect the other way; inactive means flat fitted curve, though single readings scatter.
# Test system: SKOV3
# Assay: Primary qHTS to identify gynecologic anti-cancer compounds using libraries of approved drugs and bioactive compounds (AID 1345084); further: nearly all actives have a fitted effect of over 55% in size
# Details: Gynecologic cancer cell panel viability, ATPlite luminescence, 48 h; series mostly up to 57.5 µM
# In short: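 Cytotoxicity screen measuring ATP content by luciferase luminescence. Each compound is applied at five concentrations for 48 h at 37 C with 5% CO2.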
Structure (SMILES),Potency,"activity change, negative = cytotoxicity"
C=C(C)C1CCC2(C(=O)O)CCC3(C(=O)O)C(CCC4C5(C)CCC(O)C(C)(C(=O)O)C5CCC43C)C12 (centres undefined),inactive,
O=C(Nc1ccccc1-c1cn2c(CN3CCNCC3)csc2n1)c1ccc2ccccc2n1,inactive,
COc1c2c(c(CO)c3c1C(=O)OC3)OC1(C)CCC3(O)C(C)(C)OC(=O)CCC3(C)C1C2 (centres undefined),inactive,
CC(C)C(N)C(=O)OCCOCn1cnc2c(=O)[nH]c(N)nc21 (centres undefined),inactive,
O=C(Nc1ccc(S(=O)(=O)Nc2nccs2)cc1)C(c1ccccc1)c1ccccc1,inactive,
CN=C(N)NCCCCC/C=C(/C)CC(C)C1OC(=O)C(C)C(O)/C=C/C(C)C(O)CC(O)C(C)C(O)CCC(C)C(O)CC2(O)OC(CC(OC(=O)CC(=O)O)CC(O)CC(O)C(C)C(O)/C(C)=C/CCC1C)CC(O)C2O (centres undefined),,0% [at 11.6 µM] (inactive)
CCOCCn1nc(CC)c2nc(N3CCC(C(=O)O)CC3)nc(Nc3cc(C)ccn3)c21,inactive,
CC1OC(OC2C(CO)OC(OCC3OC(OC(=O)C45CCC(C)(C)CC4C4=CCC6C7(C)CCC(OC8OC(CO)C(O)C(OC9OC(CO)C(O)C(O)C9O)C8O)C(C)(C)C7CCC6(C)C4(C)CC5)C(O)C(O)C3O)C(O)C2O)C(O)C(O)C1OC1OC(CO)C(O)C(O)C1O (centres undefined),,13.6% [at 6.55 µM] (inactive)
O=c1[nH]ccc2cc(OC3CCNCC3)ccc12,inactive,
